# Measurements from PubChem BioAssay AID1981 (Southern Research Specialized Biocontainment Screening …, 2009).
# The campaign covered roughly 2,200 compounds. About 480 (22%) were called active. Only a sample is shown. Measured potencies and affinities stand elsewhere. A number with no mark means an inactive call. How the calls were made is not given here.
# Test: S. Typhimurium GFP fluorescence modified counterscreen for PhoP regulon inhibitor project dose response (AID 1981);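 further: 0% = induced DMSO wells and 100% = uninduced wells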
# Details: 4 h; series mostly up to 150 µM; inhibition: at the top concentration
row,SMILES,inhibition
1,Nc1nnc(SCCOc2ccc(Br)cc2)s1,-21.9%
2,c1ccc(-c2cnn3nnnc3n2)cc1,15.6%
3,CC(C)CNC(=S)NC1CCCC1,0.61%
4,Cc1cc(/C=N/n2cnnc2)c(C)n1-c1ccc(OCc2ccc(F)cc2)cc1,-6.71%
5,COc1ccc(/C=C/c2nc3ccccc3n2Cc2ccccc2OC)cc1,-5.86%
6,COc1cccc(-n2c(N)c(C(=O)Nc3c(C)n(C)n(-c4ccccc4)c3=O)c3nc4ccccc4nc32)c1,24.6%
7,COc1cccc(NC(=S)N/N=C2\CC(C)(C)Oc3ccc(O)cc32)c1,-4.58%
8,CCc1cc2c(NCCC(=O)O)nc(C)nc2s1,-5.57%
9,CN1c2ccccc2C(O)=C(C(=O)Nc2ccccc2)S1(=O)=O,-25.7%
10,O=C(Nc1cccc2ccccc12)c1ccc(Cn2cc(Cl)cn2)cc1,-10.6%
11,Cc1cc(C)n(-c2nc(NCCN(C)C)c3c4c(sc3n2)CCCC4)n1,16.5%
12,Cc1ccc(-c2nnn(CC(=O)Nc3ccccc3-c3ccccc3)n2)c(-n2cnnn2)c1,-20.2%
13,N#Cc1ccc(COC(=O)c2ccc3c(=O)[nH]c(CN4CCOCC4)nc3c2)cc1,-16.6%
14,c1ccc(COc2cccc(CN3CCN(c4ccccn4)CC3)c2)cc1,-14.2%
15,O=c1[nH]c(CN2CCCCC2)nc2ccccc12,-0.84%
16,Cc1cc(C(C)c2ccccc2)c(O)c(CN2CCOCC2)c1C (centres undefined),4.28%
17,CC1C(C#N)=C(N)OC2=C1C(=O)CCC2 (centres undefined),1.35%
18,COc1ccc(C2C(C#N)=C(N)OC3=C2C(=O)CCC3)cc1Cn1cc([N+](=O)[O-])cn1 (centres undefined),15.4%
19,CCN(CC)CCCn1c(=S)[nH]c2cc(OC)c(OC)cc2c1=O,-0.94%
20,Cn1c(CO)cnc1SCc1ccc([N+](=O)[O-])cc1,-0.6%
21,COc1ccccc1Nc1nc(-c2c(C)[nH]c3ccccc23)cs1,24.6%
22,CCc1ccc(OCC(=O)Nc2ccc(-c3cc4ccccc4oc3=O)c(OC)c2)cc1,2.11%
23,COc1ccc2oc(=O)cc(C)c2c1,11.9%

row,SMILES,inhibition
1,COc1ccc(S(=O)(=O)n2ccc(-c3ccc(OCCN(C)c4ccccn4)cc3)n2)cc1,-16.7%
2,OCCNc1ccc(Cl)cc1,-9.47%
3,NNC(=S)Nc1ccc(Cl)cc1,6.57%
4,Cc1ccc(S(=O)(=O)NC2c3cccc4cccc(c34)C2Sc2n[nH]c(N)n2)cc1 (centres undefined),13.9%
5,Brc1ccc(-c2cnc3n2CCCC3)cc1,15.1%
6,CCCNC1=C(C)C(=O)C2=C(C1=O)C(COC(N)=O)[C@]1(OC)C3NC3CN21 (some centres undefined),32.6%
7,Cc1ccc(S(=O)(=O)c2c(N)n(NC(=O)c3ccco3)c3nc4ccccc4nc23)cc1,-0.13%
8,O=C(c1cnsn1)N1CCN(c2ccccc2)CC1,-1.8%
9,COc1ccc(OC)c(C2C=C(C34CC5CC(CC(C5)C3)C4)NC(=S)N2)c1 (centres undefined),-20%
10,O=C(c1[nH]ncc1-c1ccc(Cl)cc1)C1CO1 (centres undefined),8.07%
11,O=C(CSCc1cccc(CSCC(=O)Nc2ccc3ccccc3c2)n1)Nc1ccc2ccccc2c1,-6.02%
12,c1ccc(CSc2nnc(-c3ccncc3)o2)cc1,1.56%
13,C=CCNc1nnc(Cl)c2ccccc12,-10.6%
14,S=C(NCc1ccncc1)Nc1ccc(Cl)c(Cl)c1,-1.3%
15,Cc1cc(-c2csc(NC(=O)c3ccccc3C(F)(F)F)n2)c(C)n1Cc1ccccc1,11.7%
16,c1ccc(CNc2ncnc3ccccc23)cc1,-3.62%
17,Cc1cccc(C(=O)NC(NCc2ccco2)C(Cl)(Cl)Cl)c1 (centres undefined),-6.57%
18,c1coc(CNc2ncnc3ccccc23)c1,0%
19,Cc1ccc(-c2nc(NCc3cccnc3)c3ccccc3n2)cc1,0.48%
20,c1ccc(CN2CCN(c3nc(NCc4ccco4)c4ccccc4n3)CC2)cc1,-2.02%
21,c1ccc(CNc2nc(N3CCN(Cc4ccccc4)CC3)nc3ccccc23)cc1,-6.01%
22,Oc1ccccc1Nc1nc(NCc2ccco2)c2ccccc2n1,-2.16%
23,Cc1ccc2[nH]c3c(NCc4ccco4)ncnc3c2c1,-2.75%

row,SMILES,inhibition
1,O=C(c1ccccc1)N1CCN(c2ccc([N+](=O)[O-])c(NCc3ccco3)c2)CC1,0.28%
2,C/C(=N/NC(=O)Cc1cccn1C)c1ccccc1,3.18%
3,COc1ccc(NC(=O)CCNS(=O)(=O)c2ccc3c(c2)CCC(=O)N3)cc1,-0.32%
4,O=C(Nc1nccs1)c1cc(-c2ccco2)nc2ccccc12,-23.4%
5,Cc1cn([C@H]2C[C@H](N=[N+]=[N-])[C@@H](CO)O2)c(=O)[nH]c1=O,35.2% [at 75 µM]
6,COc1cccc(-c2nnc3sc(-c4ccc(C)cc4)nn23)c1,-9.25%
7,CN(CC(=O)N1CCN(c2ccccn2)CC1)S(=O)(=O)c1ccc2ccccc2c1,-4.15%
8,Cn1nnnc1SCC(=O)NC1CCCCC1,-10.9%
9,Nc1nnc(SCc2ccc(F)cc2Cl)s1,-15.6%
10,Cn1c(C(O)c2ccc(Br)cc2)nc(Cl)c1Cl (centres undefined),-13.2%
11,CCC1C2CN(C(C)=O)CC=C2C(C#N)=C(N)C1(C#N)C#N (centres undefined),6.02%
12,Clc1ccc(-n2ncc3c(NCc4cccs4)ncnc32)cc1,-17.4%
13,CCn1c(Cc2ccccc2)nnc1SCC(=O)Nc1nc(C)c(C)s1,0.1%
14,Nc1ccc2oc3ccccc3c2c1,16.8%
15,CCOc1cc(C2C(C(=O)OC)=C(C)N=C3SCCC(=O)N32)ccc1OC(C)=O (centres undefined),-2.17%
16,CCCn1c(/N=C/c2ccc3c(c2)OCO3)nc2ccccc21,15.2%
17,Cc1ccc(NS(=O)(=O)c2ccccc2)c2c1CC(C)(C)O2,-8.98%
18,COc1ccc(NC(=O)C(Sc2nnc(-c3ccncc3)n2-c2ccccc2C)c2ccccc2)cc1Cl (centres undefined),8.36%
19,CC(=O)Cn1cnc2sc(-c3ccccc3)cc2c1=O,4.67%
20,C/C(=N\Nc1nc2ccccc2[nH]1)c1cccs1,-5.9%
21,C/C(=N\Nc1nc2ccccc2[nH]1)c1ccc(Cl)s1,12.1%
22,O=S(=O)(c1ccc(N2CCCC2c2nc3ccccc3s2)nc1)N1CCOCC1 (centres undefined),-16.8%
23,O=C(/C=C/c1cccs1)N1CCN(Cc2ccc3c(c2)OCO3)CC1,-9.81%

row,SMILES,inhibition
1,CC(C)(C)NS(=O)(=O)c1ccc(CCC(=O)N2CCOCC2)cc1,-7.62%
2,Cc1cc(C(=O)CSc2nnnn2C)c(C)n1-c1ccc2c(c1)OCCO2,-3.82%
3,COC(=O)c1c(C)oc2ccc(NS(=O)(=O)c3cccs3)cc12,-14.3%
4,C(=N\N1CCN(Cc2ccccc2)CC1)/c1cccnc1,-10.5%
5,Cc1cc(N/N=C/c2cccc(Cl)c2)nc(NCc2ccccc2)n1,-17.7%
6,O=C(Nc1cccc(Cl)c1)C1C2CCC3C(CCC21)C3(Cl)Cl (centres undefined),-16.9%
7,O=C1CC(c2ccccc2)n2ncnc2N1 (centres undefined),-7.51%
8,O=C(NC(NC(=S)Nc1ccc(Cl)cc1)C(Cl)(Cl)Cl)c1ccco1 (centres undefined),-10.4%
9,Cc1onc(-c2ccccc2)c1C(=O)NC(=S)NNC(=O)c1ccc(O)cc1O,15.5%
10,FC(F)Oc1ccc(NC(=S)NCc2nc3ccccc3[nH]2)cc1,3.22%
11,CCn1c(N)[n+](CC(=O)Nc2ccc(SC(F)F)cc2)c2ccccc21,-16.1%
12,Cc1ccc2[nH]c3c(NCc4ccccc4)ncnc3c2c1,-12.9%
13,COC(=O)N1CCN(c2ccc(Cl)c(Cl)c2)CC1,-3.97%
14,Brc1ccc2nc3c(n2c1)CCCC3,10.4%
15,CC(=O)Nc1ccc(C(=O)Nc2nc(-c3cc(C)n(Cc4ccccc4)c3C)cs2)cc1,-1.17%
16,Cc1ccccc1Nc1nc(-c2sc(NC(=O)c3cccc(Cl)c3)nc2C)cs1,30.6%
17,CC(C)Cc1oc(C(=O)O)cc1CN,10.4%
18,Nc1nc(C2CCCCC2)cs1,-11.9%
19,CCN(CC(=O)Nc1ccc(N2CCOCC2)cc1)Cc1nc2ccccc2c(=O)[nH]1,-1.37%
20,COc1ccc(OC)c(/C=N/NC(=O)c2cc3c(OC)c(OC)ccc3[nH]2)c1,-13.9%
21,COc1ccc(OC)c(/C=N/NC(=O)Cc2nc3ccccc3[nH]2)c1,8.7%
22,C#CCOc1c(Cl)cc(/C=N/O)cc1OC,-8.22%
23,Cc1nn(-c2ncc(C(F)(F)F)cc2Cl)c(=O)n1-c1cccc(Cl)c1,-20.8%

row,SMILES,inhibition
1,Cc1ccc(C)n1-c1cccc(N)c1,8.69%
2,O=S1(=O)CC(O)C(Nc2ccccc2Cl)C1 (centres undefined),0.99%
3,COc1ccccc1NC(=O)Cn1nnc(-c2ccccc2NC(=O)c2cccs2)n1,-1.7%
4,Fc1cc(Br)ccc1NC(=S)Nc1ccccc1,-7.83%
5,CCN(CC)S(=O)(=O)c1cccc(NC(=O)Nc2cccc(C(F)(F)F)c2)c1,4.19%
6,COC(=O)Cc1ccc(NC(=S)N2CCN(c3ccc(F)cc3)CC2)cc1,12.2%
7,O=S(=O)(Nc1ccc2ccccc2c1)c1ccccc1,-3.83%
8,Cc1scc(C(=O)O)c1-c1c(C(=O)O)csc1C,-5.12%
9,O=C(c1ccccc1)c1nc2ccccc2n(CCCn2c(=O)c(C(=O)c3ccccc3)nc3ccccc32)c1=O,10.8%
10,CCCn1c(NCc2c[nH]c3ccccc23)nc2ccccc21,-16.7%
11,CCC(C)N1C(=O)/C(=C/c2ccc3c(c2)CCN3CCCCl)C(=O)NC1=S (centres undefined),11.6%
12,COc1ccc(-n2c(=O)c3ccccc3n(CC(=O)Nc3cc(C)on3)c2=O)cc1OC,-6.76%
13,CCn1c2ccccc2c2cc(NC(=O)COc3ccccc3)ccc21,-7.07%
14,CCCSc1nc(N2CCCC2)c2c(c1C#N)CC(C)(C)OC2,3.09%
15,c1nc(N2CCC3(CC2)OCCO3)c2c3c(sc2n1)CCCC3,-0.83%
16,C=CCc1ccccc1OCC(O)CN1CCN(CCN2C(=O)c3cccc4cccc(c34)C2=O)CC1 (centres undefined),8.96%
17,COc1ccc([N+](=O)[O-])cc1N(CC(O)Cn1nnc2ccccc21)S(=O)(=O)c1ccc(C)cc1 (centres undefined),8.93%
18,Cc1ccc(/C(O)=C2\C(=O)C(=O)N(CC(C)O)C2c2cccc(F)c2)cc1 (centres undefined),-24.2%
19,COc1ccc(C2CC(c3ccccc3)=NN2C(=O)COC(=O)c2cccnc2)cc1 (centres undefined),-4.41%
20,CCOC(=O)/C=C1\SCC(=O)N1CC(=O)NC1CCCCC1,5.36%
21,COC(=O)c1ccc2c(=O)n(CCN3CCOCC3)c(SCC(=O)C(C)(C)C)nc2c1,-14.9%
22,Cc1nn(-c2ccccc2)c(N2CCCC2)c1/C=N/Nc1ccc(S(N)(=O)=O)cc1[N+](=O)[O-],38%
